From PubChem BioAssay
Unmarked numbers belong to inactive results. Entries that show only a call come without a potency. For some of these results: Potency and affinity values are given separately. Activity calls are given as the source filed them. Unless noted, how the calls were made is not given here.

Experiments:
[1] = antimalarial activity against Dd2 strain (AID 2302;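 active means growth inhibition above 50% at the single 2 µM test dose, taken to imply half-maximal potency below 2 µM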); conditions: P. falciparum Dd2 in RBCs, LDH growth readout, 72 h; at 2 µM; stronger effect = higher value
[2] = target: L-lactate dehydrogenase (Plasmodium falciparum (isolate CDC / Honduras)) (UniProt Q27743); experiment: PfLDH activity inhibition – cell lysate, 3D7 strain, counter-screen for P. falciparum growth inhibition project (AID 2304); conditions: P. falciparum 3D7 crude extract, LDH APAD/NBT absorbance; at 2 µM; stronger effect = higher value
[3] = inhibition of 3D7 malaria parasite growth – strain 3D7 (AID 2306); conditions: P. falciparum 3D7 erythrocytic growth, LDH absorbance, 72 h; at 2 µM; stronger effect = higher value
[4] = target: Calcium-dependent protein kinase 1 (Plasmodium falciparum (isolate 3D7)) (UniProt P62344); experiment: PfCDPK1 kinase inhibitors, biochemical, TCAMS library (AID 1159585; cut-off not given, nearly all actives have IC50 up to about 0.98 µM;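 further: inhibitors leave more ATP so luminescence rises with inhibition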); conditions: recombinant PfCDPK1, Kinase-Glo ATP depletion luminescence
[5] = target: Plasmodium falciparum protein kinase 6 (PK6, PF3D7_1337100) (UniProt Q8IDW1); experiment: PfPK6 kinase inhibitors, biochemical, TCAMS library (AID 1159586); conditions: recombinant PfPK6, Kinase-Glo ATP depletion luminescence
[6] = target: Protein kinase 7 (PK7), Plasmodium falciparum 3D7 (PF3D7_0213400) (UniProt Q7YTF7); experiment: inhibition of Plasmodium PK7 catalytic activity – biochemical, TCAMS antimalarial set, Kinase-Glo luminescence (AID 1159587); conditions: recombinant PfPK7, Kinase-Glo ATP depletion luminescence
[7] = target: Calcium-dependent protein kinase 4 (Plasmodium falciparum (isolate 3D7)) (UniProt Q8IBS5); experiment: PfCDPK4 kinase inhibitors, biochemical, TCAMS library (AID 1159588; cut-off not given, nearly all actives have IC50 up to about 0.91 µM); conditions: recombinant PfCDPK4, Kinase-Glo ATP depletion luminescence
Chain of Calcium-dependent protein kinase 4 (Plasmodium falciparum (isolate 3D7)) (Q8IBS5 whole entry, looked up): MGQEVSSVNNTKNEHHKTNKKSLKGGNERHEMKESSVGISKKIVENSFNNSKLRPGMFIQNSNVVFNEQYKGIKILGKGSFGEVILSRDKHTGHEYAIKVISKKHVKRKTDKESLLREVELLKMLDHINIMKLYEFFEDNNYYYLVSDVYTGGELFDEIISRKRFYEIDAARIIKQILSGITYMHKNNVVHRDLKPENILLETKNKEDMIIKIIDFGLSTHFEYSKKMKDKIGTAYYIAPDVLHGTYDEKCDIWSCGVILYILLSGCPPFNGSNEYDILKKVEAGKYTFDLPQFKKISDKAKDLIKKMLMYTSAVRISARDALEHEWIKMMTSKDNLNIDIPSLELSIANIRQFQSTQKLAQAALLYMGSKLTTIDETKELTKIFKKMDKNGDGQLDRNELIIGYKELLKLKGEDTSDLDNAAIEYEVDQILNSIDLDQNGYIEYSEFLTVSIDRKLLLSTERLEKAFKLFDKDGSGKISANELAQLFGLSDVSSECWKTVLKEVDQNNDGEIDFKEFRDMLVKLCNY

Chain of Calcium-dependent protein kinase 1 (Plasmodium falciparum (isolate 3D7)) (P62344 whole entry, looked up): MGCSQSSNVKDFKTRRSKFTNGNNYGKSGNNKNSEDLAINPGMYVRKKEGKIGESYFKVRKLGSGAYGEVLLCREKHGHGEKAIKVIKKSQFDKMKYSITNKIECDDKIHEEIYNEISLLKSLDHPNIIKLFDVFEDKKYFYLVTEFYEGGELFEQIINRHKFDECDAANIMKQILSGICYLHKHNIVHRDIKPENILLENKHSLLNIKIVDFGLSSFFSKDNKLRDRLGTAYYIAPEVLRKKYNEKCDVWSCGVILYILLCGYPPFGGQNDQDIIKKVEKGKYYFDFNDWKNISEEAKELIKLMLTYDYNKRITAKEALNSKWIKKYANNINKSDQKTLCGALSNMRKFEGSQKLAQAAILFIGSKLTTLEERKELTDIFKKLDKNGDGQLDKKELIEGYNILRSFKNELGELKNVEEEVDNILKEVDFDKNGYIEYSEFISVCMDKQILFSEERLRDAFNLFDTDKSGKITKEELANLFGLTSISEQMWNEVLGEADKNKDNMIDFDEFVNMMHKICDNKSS
Chain of Plasmodium falciparum protein kinase 6 (PK6, PF3D7_1337100) (Q8IDW1 1-305): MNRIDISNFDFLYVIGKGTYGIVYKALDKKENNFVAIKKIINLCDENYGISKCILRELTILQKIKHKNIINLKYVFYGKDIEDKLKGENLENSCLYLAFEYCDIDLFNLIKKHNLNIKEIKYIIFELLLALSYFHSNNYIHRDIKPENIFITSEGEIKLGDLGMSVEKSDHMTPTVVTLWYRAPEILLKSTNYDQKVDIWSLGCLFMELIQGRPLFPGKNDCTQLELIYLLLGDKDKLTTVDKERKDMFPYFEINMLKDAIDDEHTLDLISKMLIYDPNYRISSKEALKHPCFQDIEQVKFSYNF
Chain of L-lactate dehydrogenase (Plasmodium falciparum (isolate CDC / Honduras)) (Q27743 whole entry, looked up): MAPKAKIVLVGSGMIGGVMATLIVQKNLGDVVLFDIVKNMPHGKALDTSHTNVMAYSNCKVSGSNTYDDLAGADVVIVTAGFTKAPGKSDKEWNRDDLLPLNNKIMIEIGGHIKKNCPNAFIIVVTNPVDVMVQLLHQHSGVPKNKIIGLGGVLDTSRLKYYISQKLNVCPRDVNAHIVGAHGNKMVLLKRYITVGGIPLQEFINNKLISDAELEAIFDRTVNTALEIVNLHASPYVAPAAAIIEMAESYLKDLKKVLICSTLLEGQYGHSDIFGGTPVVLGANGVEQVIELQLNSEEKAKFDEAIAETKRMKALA
Chain of Protein kinase 7 (PK7), Plasmodium falciparum 3D7 (PF3D7_0213400) (Q7YTF7 1-343): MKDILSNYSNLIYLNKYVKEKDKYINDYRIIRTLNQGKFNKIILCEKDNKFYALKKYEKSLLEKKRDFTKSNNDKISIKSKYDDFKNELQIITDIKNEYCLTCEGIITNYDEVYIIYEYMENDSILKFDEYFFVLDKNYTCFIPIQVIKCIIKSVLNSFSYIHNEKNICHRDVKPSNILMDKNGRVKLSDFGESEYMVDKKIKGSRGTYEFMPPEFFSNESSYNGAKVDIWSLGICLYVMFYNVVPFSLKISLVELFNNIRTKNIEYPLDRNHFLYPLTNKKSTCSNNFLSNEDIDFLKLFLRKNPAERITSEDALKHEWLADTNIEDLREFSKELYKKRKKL

SMILES	growth inhibition [1]	inhibition [2]	growth inhibition [3]	outcome [4]	outcome [5]	outcome [6]	outcome [7]
N=C(N)c1ccc2[nH]c(-c3cc4cc(C(=N)N)ccc4o3)cc2c1	87% (active)	5%	94% (active)	inactive	inactive	inactive	inactive
Cc1cccc(Cn2ccc3c4c(N)nc(N)nc4ccc32)c1	98% (active)	1%	95% (active)	inactive	inactive	inactive	inactive
COc1cc(Cc2cnc(N)nc2N)cc(OCCCC(=O)O)c1OC	-3%	3%	84% (active)	inactive	inactive	inactive	inactive
COc1cc2c(cc1OC)C(C)(C)CN1Cc3c(c(CO)c(OC)c(OC)c3OC)CC21 (centres undefined)	9%	2%	95% (active)	inactive	inactive	inactive	inactive
COc1cc(Cc2cnc(N)nc2N)cc(OCCCCCCN)c1OC	-4%	-6%	96% (active)	inactive	inactive	inactive	inactive
COc1cc(Cc2cnc(N)nc2N)cc(OCCCC#N)c1OC	-1%	-3%	86% (active)	inactive	inactive	inactive	inactive
CCCCSc1ccc(CNCCCCCCNCc2ccc(SCCCC)c3ccccc23)c2ccccc12	48%	0%	94% (active)	inactive	inactive	inactive	inactive
Cc1[nH]c(C)c(-c2ccc(Oc3cc(Cl)cc(Cl)c3)cc2)c(=O)c1Cl	96% (active)	-7%	96% (active)	inactive	inactive	inactive	inactive
Nc1nc(N)c2c3c(ccc2n1)CCC3	2%	-3%	92% (active)	inactive	inactive	inactive	inactive
CC(=O)Oc1c(Cl)c(C)nc(C)c1-c1ccc(Oc2ccc(Cl)cc2)cc1	96% (active)	0%	98% (active)	inactive	inactive	inactive	inactive
CCOc1cc2ncnc(Nc3ccc(OCc4ccccc4OC)c(OC)c3)c2cc1OCC	52% (active)	-5%	97% (active)	inactive	inactive	inactive	inactive
Cc1[nH]c(C)c(-c2ccc(Oc3ccc(Cl)cc3)cc2)c(=O)c1I	49%	5%	88% (active)	inactive	inactive	inactive	inactive
CCCc1cc(Cc2cnc(N)nc2N)cc2c1OC(C)(C)C2	3%	-1%	89% (active)	inactive	inactive	inactive	inactive
CCCCC#Cc1cnc2nc(N)[nH]c(=O)c2n1	2%	0%	89% (active)	inactive	inactive	inactive	inactive
CCc1cc(COc2ccc(CNCCC(C)C)cc2I)c(OCc2ccccc2)c(COc2ccc(CNCCC(C)C)cc2I)c1	15%	0%	89% (active)	inactive	inactive	inactive	inactive
CC(C)Cn1ccc2c3c(N)nc(N)nc3ccc21	96% (active)	1%	96% (active)	inactive	inactive	inactive	inactive
COc1cc(Cc2cnc(N)nc2N)cc(OCCCCCCC(=O)O)c1OC	2%	-4%	90% (active)	inactive	inactive	inactive	inactive
CN=C(N)c1ccc(NC(=O)C=Cc2ccc(C(=O)Nc3ccc(C(N)=NC)cc3)cc2)cc1	100% (active)	1%	97% (active)	inactive	inactive	inactive	inactive
CN1CCN(c2ccc3nc(-c4ccc5nc(-c6ccc([N+](=O)[O-])c(N)c6)[nH]c5c4)[nH]c3c2)CC1	101% (active)	-7%	100% (active)	inactive	inactive	inactive	inactive
Nc1nc(N)c2c(ccc3[nH]c(-c4ccccc4Cl)nc32)n1	101% (active)	-1%	101% (active)	inactive	inactive	inactive	inactive
CCC(=C(CC)c1ccc(O)c(CNC2CCCCC2)c1)c1ccc(O)c(CNC2CCCCC2)c1	100% (active)	-1%	100% (active)	inactive	inactive	inactive	inactive
CCN(CC)CCCC(C)Nc1ccnc2cc(C#N)ccc12 (centres undefined)	80% (active)	-1%	100% (active)	inactive	inactive	inactive	inactive
